Shown are actives, neighbours in structure and some others; about 19% of the full set was active somewhere.
TDP1 cell CPT = qHTS for Inhibitors of human tyrosyl-DNA phosphodiesterase 1 (TDP1): qHTS in cells in presence of CPT; chicken DT40 Tdp1-/-;hTDP1 cells + 20 nM CPT, ATP luminescence, 48 h; Potency, µM (series often up to 46.2 µM), hits mostly inhibitors; 12% of 420,000 active; AID 686979, 2013; note: nearly all actives have a fitted effect of over 55% in size
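Chicken DT40 Tdp1-/- cells complemented with human TDP1, 400 cells/well, exposed to compounds plus 20 nM camptothecin for at least 48 h at 37 C; viability read as ATP content by CellTiter-Glo luminescence.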
TDP1 cell noCPT = qHTS for Inhibitors of human tyrosyl-DNA phosphodiesterase 1 (TDP1): qHTS in cells in absence of CPT | DT40 Tdp1-/- hTDP1 cells, no CPT, ATP luminescence, 48 h | Potency, µM (highest dose often 46.2 µM), most hits filed as inhibitors | 15% of 420,000 active; note: nearly all actives have a fitted effect of over 55% in size
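Cells were dispensed at 400 per well, compounds added by pin tool, plates incubated ≥48 hr at 37 °C, then CellTiter-Glo added for 30 min at room temperature before luminescence reading. Line: DT40 Tdp1-/- complemented with hTDP1; camptothecin omitted.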
HT1080 IDH1KD tx = qHTS for induction of synthetic lethality in tumor cells producing 2HG: qHTS for the HT-1080-IDH1KD cell line. HT-1080 IDH1 knockdown viability, ATP luminescence, 48 h. 2% of 360,000 active. AID 686971, 2013. Potency, µM (highest dose often 46.1 µM), most hits filed as cytotoxic
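Cytotoxicity counter-line: IDH1KD HT-1080, 48 h, CellTiter-Glo. Curves classed by r2, magnitude and activity.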
HT1080NT lethal = qHTS for induction of synthetic lethality in tumor cells producing 2HG: qHTS for the HT-1080-NT fibrosarcoma cell line. AID 686970, 2013. HT-1080-NT fibrosarcoma viability, CellTiter-Glo ATP luminescence, 48 h. 1.6% of 360,000 active. Potency, µM (top dose mostly 46.1 µM), usual class: cytotoxic;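 note: NT is the 2HG producing partner of a matched IDH1 knockdown line; nearly all actives have a fitted effect of over 55% in size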
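Luminescent CellTiter-Glo readout after 48 hours of compound exposure at 37 degrees C defined viability of HT-1080-NT cells. Activity was normalized to DMSO wells and cell-free media wells; concentration-response curves were fitted and assigned curve classes.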
IL-1B inflam inh = qHTS for Inhibitors of Inflammasome Signaling: IL-1-beta AlphaLISA Primary Screen; 4.7% of 360,000 active; AID 743279, 2014; activity change, % at 57.5 µM; THP-1 LPS/ATP IL-1B secretion, AlphaLISA, 16 h; stronger effect = lower value; in the data active = activity change below about -50%; inconclusive = mostly about -30% to -49%
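THP-1 cells pretreated 1 hr with compounds (up to 57.5 uM final), then stimulated with LPS (250 ng/mL final) plus ATP (1.25 mM final); secreted IL-1B measured by AlphaLISA after 16 hr, decreased signal indicating inhibition.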
Large screens that a line does not name were inactive. Unless noted, calls come from the whole dose curve; as a rule, active = well fitted curve in the direction sought with a large enough effect; inconclusive = small, poorly fitted or top-dose-only effect, or another doubt; inactive = no such curve, though single readings can be large; an effect the other way counts as inactive or inconclusive.

O=C(CCl)N(C1CCCC1)C1CCS(=O)(=O)C1 (stereo not given)	TDP1 cell CPT 18µM, TDP1 cell noCPT 15µM, HT1080 IDH1KD tx inconclusive, HT1080NT lethal inconclusive, IL-1B inflam inh inconclusive
Cc1ccsc1C(=O)N1CCCC(C)(C(=O)NS(=O)(=O)C2CC2)C1 (stereo not given)	TDP1 cell noCPT inconclusive
Fc1cccc(/C=N/n2c(C3CCCCC3)n[nH]c2=S)c1	none
CC[N+](C)(CC)CCC(c1ccccc1)C1CCCCC1 (stereo not given)	TDP1 cell CPT 8.2µM, TDP1 cell noCPT inconclusive
O=C(NCc1ccccc1)c1cccc(NC(=O)C2CCCC2)c1	TDP1 cell CPT inconclusive
CCOC1=C2[C@@H](CN(S(=O)(=O)c3ccc(C)cc3)[C@H]2c2cccc3ccccc23)[C@H]2C(=O)N(C3CCCCC3)C(=O)[C@H]2C1	TDP1 cell CPT 13µM, TDP1 cell noCPT 10µM
CSc1ccc(CCNC(=O)C2CCCN(c3ncnc4c3nc3n4CCCCC3)C2)cc1 (stereo not given)	TDP1 cell CPT inconclusive, TDP1 cell noCPT inconclusive, IL-1B inflam inh -68.6
CN(Cc1ccccc1)C(=O)c1c[nH]c2ccc(S(=O)(=O)Nc3ccccc3F)cc2c1=O	TDP1 cell noCPT inconclusive (no result: HT1080 IDH1KD tx, HT1080NT lethal, IL-1B inflam inh)
COc1ccc(Cn2c(O)c(C=Nc3ccccc3C(=O)O)c3ccccc3c2=O)cc1	TDP1 cell CPT 15µM, TDP1 cell noCPT 10µM
COc1ccc(C(=O)Nc2nc3ccccc3s2)c(OC)c1	TDP1 cell CPT inconclusive, TDP1 cell noCPT 21µM, HT1080 IDH1KD tx 21µM, HT1080NT lethal 21µM
CCn1c(CCNC(=O)c2cccs2)nnc1SCC(=O)Nc1cccc(Cl)c1	none
Cc1cc(C)c2c(=O)cc(C(=O)Nc3ccc(S(=O)(=O)N(C)Cc4ccccc4)cc3)oc2c1	TDP1 cell CPT 5.8µM, TDP1 cell noCPT inconclusive (no result: HT1080 IDH1KD tx, HT1080NT lethal, IL-1B inflam inh)
CN[C@@H]1[C@@H](O)[C@@H](O[C@@H]2[C@@H](O)[C@H](O[C@H]3O[C@H](CN)[C@@H](O)[C@H](O)[C@H]3O)[C@@H](N)C[C@H]2NC(=O)C(O)CN)OC[C@]1(C)O (stereo not given in full)	none (no result: HT1080 IDH1KD tx, HT1080NT lethal, IL-1B inflam inh)
CCOC(=O)c1[nH]c2ccc(OC)cc2c1NC(=S)N1CCN(C(=O)OCC)CC1	none
CC(=O)c1ccc(S(=O)(=O)NCC(=O)N2CCN(C/C=C/c3ccccc3)CC2)cc1	TDP1 cell CPT inconclusive
CCCC(=O)NC(NC(=S)Nc1c(C)n(C)n(-c2ccccc2)c1=O)C(Cl)(Cl)Cl (stereo not given)	TDP1 cell CPT inconclusive, TDP1 cell noCPT 29µM
Cn1c(=O)c2c(nc(NCc3ccc4c(c3)OCO4)n2Cc2ccccc2)n(C)c1=O	TDP1 cell CPT inconclusive, TDP1 cell noCPT inconclusive, HT1080 IDH1KD tx inconclusive, HT1080NT lethal inconclusive
COc1ccc(C2C(C(C)=O)=C(C)N=c3s/c(=C\c4ccco4)c(=O)n32)c(OC)c1 (stereo not given)	TDP1 cell CPT 8.2µM
CC(=O)N1CCN(c2ccc(NCc3ccc4c(c3)OCO4)cc2)CC1	none
Cc1ccc(NC(=O)COc2coc(CN3CCc4ccccc4C3)cc2=O)c(C)c1	TDP1 cell CPT inconclusive, TDP1 cell noCPT inconclusive
CCCNC(=O)C1(CC2CC(c3ccccc3)=NO2)CCN(C(=O)C2(C)CC2)CC1 (stereo not given)	none
Cc1cc(C)c2nc(NNC(=O)c3cc(=O)c4ccccc4o3)sc2c1	TDP1 cell CPT 29µM, TDP1 cell noCPT inconclusive
CCCn1c(N)cc(=O)n(CCC)c1=O	none
O=C(NC1CCCc2ccccc21)c1n[nH]c(=O)c2ccccc12 (stereo not given)	TDP1 cell CPT inconclusive, TDP1 cell noCPT 6.5µM, HT1080 IDH1KD tx 9.2µM, HT1080NT lethal inconclusive
CCc1ccc(NC(=S)N(CCN2CCOCC2)Cc2ccccc2F)cc1	none
O=C(COc1cc(F)ccc1[N+](=O)[O-])NCCCc1ccccc1	none
Cc1ccccc1C(=O)Nc1ccc(C(=O)N/N=C/c2ccncc2)cc1	none
Cc1c(C(=O)Nc2ccc3c(c2)OCCO3)sc2ncnc(N3CCCCC3C)c12 (stereo not given)	TDP1 cell CPT inconclusive, TDP1 cell noCPT 15µM, IL-1B inflam inh inconclusive
CCOC(=O)c1ccccc1NC(=O)CN1C(=O)CCS(=O)(=O)c2ccccc21	TDP1 cell CPT 23µM, TDP1 cell noCPT 21µM
CCC(Cc1ccccc1)NC(=O)c1cccc(Nc2nc3ccccc3nc2-n2nc(C)cc2C)c1 (stereo not given)	none (no result: HT1080 IDH1KD tx, HT1080NT lethal, IL-1B inflam inh)
CCS(=O)(=O)N1CCC(c2nc(-c3ccc(C)cc3)no2)CC1	TDP1 cell CPT 29.1µM, TDP1 cell noCPT 14.6µM
O=C1[C@H]2[C@@H]3CCN1CCC[C@@H]2C=C[C@@H]3c1ccc(Br)cc1	TDP1 cell CPT inconclusive, TDP1 cell noCPT 18µM, HT1080 IDH1KD tx inconclusive
Cc1cccc(C)c1NC(=O)c1oc2ccc3c(c2c1C)C(=O)CC(C)(C)O3	TDP1 cell CPT 16µM, TDP1 cell noCPT inconclusive (no result: HT1080 IDH1KD tx, HT1080NT lethal, IL-1B inflam inh)
CCOC(=O)C1(Cc2ccccc2C)CCCN(C(=O)c2ccnn2C)C1 (stereo not given)	TDP1 cell noCPT inconclusive
CN1CCOC(=O)/C1=N/Nc1cc(Cl)ccc1Cl	HT1080 IDH1KD tx 20.6µM, HT1080NT lethal inconclusive
CCCCCOC(=O)CSc1ncnc2sc3c(c12)CCC(C)C3 (stereo not given)	none (no result: HT1080 IDH1KD tx, HT1080NT lethal, IL-1B inflam inh)
O=C(Nc1cccc(S(=O)(=O)N2CCCCCC2)c1)c1cc(=O)c2ccccc2o1	TDP1 cell CPT 23µM, TDP1 cell noCPT 13µM
CC1CCCCN1CCCNC(=O)c1cc(Sc2ccc(Cl)cc2)nc2ccccc12 (stereo not given)	TDP1 cell CPT 18µM, TDP1 cell noCPT 21µM (no result: HT1080 IDH1KD tx, HT1080NT lethal, IL-1B inflam inh)
CN(C(=O)c1cccc(NC(=O)Cc2ccc(NC(=O)C3CCN(C(=O)CCc4ccccc4)CC3)cc2)c1)C1CC1	TDP1 cell CPT 16.4µM, TDP1 cell noCPT 10.3µM
Cc1c(C(=O)N2CCCCCC2(C)C(=O)NCC(C)C)oc2ccccc12 (stereo not given)	TDP1 cell CPT inconclusive, TDP1 cell noCPT 18µM
CN(C)CCNC(=O)c1cccc(-c2cnc3c(NC=O)cc(-c4cccc(F)c4)cn23)c1	TDP1 cell CPT inconclusive, TDP1 cell noCPT inconclusive, HT1080 IDH1KD tx inconclusive, HT1080NT lethal inconclusive
Cc1ccc(C)c(NC(=S)NCc2cccs2)c1	TDP1 cell CPT inconclusive, TDP1 cell noCPT 29.1µM
Nc1cc(S(=O)(=O)Nc2ccc(Br)cc2)ccc1Cl	TDP1 cell CPT inconclusive, TDP1 cell noCPT inconclusive, HT1080 IDH1KD tx inconclusive, IL-1B inflam inh -69
COc1ccc(/C=N/NC(C)(C)C)c(OC)c1	TDP1 cell CPT inconclusive
C[C@@H]1O[C@H](C2CCCC2)Cc2[nH]c(=S)[nH]c(=O)c21	none

From PubChem BioAssay
